Assay in all cases: NCI-60 one-dose screen, 48 h (100 = growth as untreated, 0 = no growth, -100 = all killed)
Test [1] deals with NCI-H23 lung. The settings on record: 10 µM.
Test [2] has as its system NCI-H226 lung. The settings on record: 10 µM.
Test [3] has as its system NCI-H322M lung. The settings on record: 10 µM.
For test [4], the system named is HOP-62 NSCLC. The settings on record: 10 µM.
Test [5] concerns NCI-H522 lung. The settings on record: 10 µM.
Test [6] concerns A549/ATCC NSCLC. The settings on record: 10 µM.
The subject of test [7] is 786-0 renal. The settings on record: 10 µM.
Test [8] deals with DU-145 prostate. The settings on record: 10 µM.
Test [9] relates to K-562 leukemia. The settings on record: 10 µM.
Test [10] relates to MALME-3M melanoma. The settings on record: 10 µM.
The subject of test [11] is MDA-MB-231 breast. The settings on record: 10 µM.
Test [12] relates to SF-268 CNS. The settings on record: 10 µM.
For test [13], the system named is SF-295 CNS. The settings on record: 10 µM.
In test [14] the test system is SF-539 CNS. The settings on record: 10 µM.
In test [15] the test system is UACC-257 melanoma. The settings on record: 10 µM.
For test [16], the system named is M14 melanoma. The settings on record: 10 µM unless noted.
The test system of test [17] is HOP-92 NSCLC. The settings on record: 10 µM.
Test [18] relates to RXF 393 renal. The settings on record: 10 µM.

The panel holds about 83,000 compounds, 20% with a hit somewhere; the sample as a whole holds those more often.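 Cell lines were cultured in 96-well plates, exposed to a single compound concentration, and assessed for percent growth 48 hours later.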 A number with no mark means an inactive call. Activity calls are given as the source filed them. Rule for the calls: active = growth percent below 10; inactive = the rest.

Turning to `O=C1c2ccccc2CCC1(Br)Br`, the growth is 28.9% in test [1]; 27.1% in [2]; 100% in test [3]; 96.5% in [4]; -70.8% (active) in test [5]; 96% in [6]. Moreover, the growth in test [7] is 14.8%; in [8], 21.8%; in test [9], -13.5% (active); in test [10] it was -45.8% (active); in test [11], -1.14% (active); in test [12], 59.3%. Moreover, the growth in test [13] was 105%; in test [14], 16.9%; in test [15], 63%; in test [16] it was 5.66% (active).
On to `CN(C)CCNc1cccc2sc3ccc(O)cc3c(=O)c12`, for which the growth in [1] is 54.6%; in test [2], 74%; in test [3], 59.1%; in test [4], 46.2%; in test [17], 31.9%; in test [6] it was 17.3%. For the same compound, the growth in test [7] is 63.3%; in test [8] it was 43.6%; in test [9] it was 22.7%; in test [10], 1.1% (active); in test [11], 47.2%; in test [18], 60.2%. The growth is 23.5% in test [12], -12.9% (active) in test [13], 35.9% in test [14] and 53.8% in test [16].
`O=Nc1ccc(Nc2ccccc2)cc1`: the growth was 89% in test [1]; 92.8% in [2]; 98.5% in test [3]; 111% in test [4]; 26% in test [17]; 66.8% in [5]. The growth in [7] was 80%; in test [8] it was 94.9%; in [9], 13.4%; in test [10], 104%; in [11] it was 62.5%; in [18], 86.5%. Also, the growth is 86% in test [12], 101% in test [13], 67.7% in [14] and 89.7% in test [16].
Consider `O=c1[nH]cc(/C=N\Nc2ccccc2)c(=O)[nH]1`, for which the growth in [1] is 89.9%; in [2], 87.7%; in test [3], 58.1%; in test [4], 62.7%; in test [17], 96.7%; in test [5] it was 19.7%. Also, the growth in test [6] is 29.4%; in [7], 79.6%; in test [8], 74.2%; in [9] it was 8.14% (active); in test [10], 84.4%; in test [11], 63.9%. In addition, the growth in [18] was 111%; in [12] it was 58.5%; in test [13], 45.5%; in test [15], 78.4%; in test [16] it was 50.8%.
With `ClCCn1c(CCl)nc2ccc(Cl)cc21`, the growth in [1] is -17.1% (active); in [3], 99.5%; in test [17], -57.2% (active); in test [5], -73.2% (active); in test [6], -12.5% (active); in test [7] it was -59.9% (active). The growth was -59.3% (active) in [8]; -23.7% (active) in [9]; -64.3% (active) in test [10]; -61.7% (active) in test [11]; -73.9% (active) in test [18]; -69.2% (active) in [12]. The growth in test [13] was 25.3%; in test [14] it was -43.9% (active); in [15], 70.3%; in [16] it was -83.3% (active).
`Nc1nc(N)c2cc(Sc3ccc4ccccc4c3)ccc2n1`: the growth in test [1] is 43.1%; in test [2], 57.7%; in [3], 48%; in test [4], 65%; in [17] it was 30.3%; in test [5] it was 31.4%. The growth in test [6] was 15.2%; in test [7] it was 23%; in [8] it was 30.5%; in test [9] it was -3.38% (active); in test [10] it was 53%; in [11] it was 40.2%. Further, the growth was 52.7% in [18]; 42.1% in test [12]; 33.2% in test [14]; 32.9% in test [15]; 16.4% in test [16].
Turning to `C=C1N(C)c2ccc(Cl)cc2C1(C)C`, the growth in [1] was 52%; in test [2], 67.6%; in test [3], 84.2%; in test [4], 63.6%; in test [17], 48.1%; in test [5], 23.7%. Further, the growth in [6] is 44.4%; in test [7], 75.8%; in test [8] it was 48.9%; in test [9] it was 13.2%; in test [10] it was 66%; in [11] it was 82.7%. The growth was 77.4% in [12]; 67.1% in [13]; 109% in test [14]; 60.4% in test [15]; 72.2% in [16].

For the origin of these results see PubChem BioAssay (NCI).
